Potency and affinity values are given separately. Records with an inconclusive call do not appear. The source made the active and inactive calls. Unless noted, the rule behind the calls is not given here.
What was measured:
[1] = cytotoxicity in PAX8-dependent RMG-1 cells, dose response, cell-based, cherry-pick (AID 687029;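 active = signal drop whose fitted half-maximal concentration is at most twice the top valid dose, in every test run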;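 note: cells exposed to compound for 96 hours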)
[2] = cytotoxicity in IOSE-T80 ovarian epithelial cells, dose response, selectivity assay for PAX8 inhibitor project, cell-based, cherry-pick (AID 687032;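 active = fitted half-maximal concentration for viability loss no higher than twice the top valid dose, in every repeat run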;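 note: cells exposed to compound for 96 h before reading; 0% = neutral control wells and -100% = 2 µM mitoxantrone kill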)
[3] = inhibitors of CMV-promoter luciferase reporter, dose response, counter-screen for Pax8 inhibitor project, cell-based, HEK293, luminescence, dry powder (AID 743020;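 active = signal-lowering compounds whose fitted half-maximal concentration is at or below twice the top tested dose in every run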;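 note: HEK293 cells stably expressing the CMV luciferase reporter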)
[4] = IGROV1 ovarian cancer cell cytotoxicity, dose response, PAX8 inhibitor project, plate reader, dry powder samples (AID 743043);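 note: more negative means fewer viable cells or more cytotoxicity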
[5] = A2780 ovarian cancer cell cytotoxicity, dose response, cytotoxicity control, plate reader, dry powder samples (AID 743046);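 note: 0% = neutral control wells and -100% = cytotoxic reference compound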
[6] = IOSE-T80 ovarian epithelial cell cytotoxicity, dose response, cytotoxicity control for PAX8 inhibitor project, plate reader, dry powder samples (AID 743045);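 note: 0% = neutral control median and -100% = positive control median; more negative values mean more cell killing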
[7] = cytotoxicity in OVCAR8 ovarian cancer cells, dose response, PAX8 project, cell-based, plate reader, dry powder samples (AID 743197)
[8] = NIH:OVCAR-3 ovarian cancer cell cytotoxicity, dose response, PAX8 inhibitor project, plate reader, dry powder samples (AID 743044); conditions: max activity: at 35 µM, active compounds read low unless noted
[9] = non-specific cell cytotoxicity, dose response, cytotoxicity control for PAX8 inhibitor project, plate reader, dry powder samples (AID 743021)

Fc1cccc(CN2C[C@@H]3N[C@H](C2)[C@@H]3c2ccc(-c3cccc(F)c3)cc2)c1
inactive: outcome [1] | outcome [2] | outcome [3] | outcome [4] | outcome [5]

O=C(c1ccc(F)cc1)N1CC(=O)N2[C@@H](CO)[C@@H](c3ccc(C#Cc4ccc(F)cc4)cc3)[C@@H]2C1
inactive: outcome [1] | outcome [2] | outcome [3] | outcome [6] | outcome [5]

C[C@H](CO)N1C[C@H](C)[C@@H](CN(C)S(=O)(=O)c2ccc(Cl)cc2)OCCCC[C@H](C)Oc2ccc(NS(=O)(=O)c3ccccc3)cc2C1=O
inactive: outcome [1] | outcome [2] | outcome [3] | outcome [4] | outcome [5] | outcome [7]

O=C(C[C@H]1CC[C@H]2[C@@H](COC[C@@H](O)CN2S(=O)(=O)c2cccc(Cl)c2)O1)Nc1ccc(-c2ccccc2)cc1
inactive: outcome [1] | outcome [2] | outcome [3] | outcome [6] | outcome [5]

C[C@@H]1CCCCO[C@H](CN(C)CC2CCCCC2)[C@H](C)CN([C@H](C)CO)C(=O)c2cc(NS(=O)(=O)c3ccccc3)ccc2O1
inactive: outcome [1] | outcome [2] | outcome [3] | outcome [6] | outcome [5]

O=C(Nc1cccc(F)c1)N1CCCCN2[C@H](CO)[C@@H](c3ccc(-c4ccccc4F)cc3)[C@H]2C1
inactive: outcome [1] | outcome [2] | outcome [3] | outcome [6] | outcome [5] | outcome [7]

N#C[C@H]1[C@@H](c2ccc(C#Cc3ccc(F)cc3)cc2)[C@H](CO)N1C(=O)C1CCCC1
inactive: outcome [1] | outcome [2] | outcome [3] | outcome [6]

COc1ccc(-c2ccc3c(c2)[C@H]2[C@H](CCN2S(=O)(=O)c2ccc(F)cc2)[C@H](CO)N3C)cc1
inactive: outcome [1] | outcome [2] | outcome [3] | outcome [6] | outcome [5]

O=C(Nc1ccc(F)cc1)N1C[C@@H]2N[C@H](C1)C2c1ccc(-c2ccccc2F)cc1 (stereo partly specified)
inactive: outcome [1] | outcome [2] | outcome [3] | outcome [6] | outcome [5]

C[C@H](CO)N1C[C@H](C)[C@H](CN(C)Cc2ccc(C(F)(F)F)cc2)OCCCC[C@H](C)Oc2ccc(NC(=O)Cc3ccccc3)cc2C1=O
inactive: outcome [1] | outcome [2] | outcome [3] | outcome [6]

COc1ccc(-c2ccc(C3[C@@H]4CN(Cc5cc(OC)cc(OC)c5)C[C@H]3N4)cc2)cc1 (stereo partly specified)
inactive: outcome [1] | outcome [2] | outcome [3] | max activity [8] -15.8% [at 16 µM, active compounds read low] | activity change, negative = cytotoxicity [6] 6.64% [at 8 µM] | outcome [5]

COc1ccc(NC(=O)N2CC(=O)N3[C@H](C2)[C@H](c2ccc(/C=C/c4ccccc4)cc2)[C@@H]3CO)cc1
inactive: outcome [1] | outcome [2] | outcome [3] | outcome [6] | outcome [7]

C[C@H](CO)N1C[C@H](C)[C@@H](CN(C)Cc2ccc(-c3ccccc3)cc2)Oc2ccc(NS(=O)(=O)c3ccccc3)cc2CC1=O
inactive: outcome [1] | outcome [2] | outcome [3] | max activity [8] 6.95% | outcome [6] | outcome [7]

C[C@@H]1CCCCO[C@H](CN(C)Cc2ccc(Cl)c(Cl)c2)[C@@H](C)CN([C@@H](C)CO)C(=O)c2cc(NC(=O)c3ccccc3)ccc2O1
inactive: outcome [1] | outcome [2] | outcome [3] | outcome [6] | outcome [5]

C[C@@H]1CN([C@@H](C)CO)C(=O)Cc2cc(NS(=O)(=O)c3ccccc3)ccc2O[C@H]1CN(C)Cc1ccc(C(F)(F)F)cc1
inactive: outcome [1] | outcome [2] | outcome [3] | outcome [6] | outcome [5]

Cc1ccccc1-c1ccc(C2[C@@H]3CN(C(=O)Nc4cccc(F)c4)C[C@H]2N3)cc1 (stereo partly specified)
inactive: outcome [1] | outcome [2] | outcome [3] | outcome [6] | outcome [5] | outcome [7]

COc1ccc(NC(=O)N2C[C@@H]3N[C@H](C2)[C@@H]3c2ccc(-c3ccc(OC)cc3)cc2)cc1
inactive: outcome [1] | outcome [2] | outcome [3] | outcome [5]

Cc1ccc(-c2ccc(C3[C@@H]4CN(C(=O)Nc5ccc(C(F)(F)F)cc5)C[C@H]3N4)cc2)cc1 (stereo partly specified)
inactive: outcome [1] | outcome [2] | outcome [3] | outcome [4] | outcome [5]

O=C1CN(S(=O)(=O)Cc2ccccc2)C[C@@H]2[C@@H](c3ccc(C#Cc4ccc(F)cc4)cc3)[C@@H](CO)N12
inactive: outcome [1] | outcome [2] | outcome [3] | max activity [8] -59.7% [at 16 µM, active compounds read low] | outcome [6] | outcome [5]

Cc1ccccc1-c1ccc([C@@H]2[C@H](CO)N3CCCCN(C(=O)Nc4cccc(F)c4)C[C@@H]23)cc1
inactive: outcome [1] | outcome [2] | outcome [3] | outcome [6] | outcome [5] | outcome [7]

CCS(=O)(=O)N1CC(=O)N2[C@H](CO)[C@@H](c3ccc(-c4ccccc4F)cc3)[C@H]2C1
inactive: outcome [1] | outcome [2] | outcome [3] | outcome [6] | outcome [5]

O=C(C1CCC1)N1CC(=O)N2[C@H](CO)[C@H](c3ccc(C#CCc4ccccc4)cc3)[C@H]2C1
inactive: outcome [1] | outcome [2] | outcome [3] | outcome [6]

C[C@@H]1CN([C@H](C)CO)C(=O)c2cc(NC(=O)Nc3ccc(C(F)(F)F)cc3)ccc2O[C@@H](C)CCCCO[C@H]1CN(C)Cc1ccc2c(c1)OCO2
inactive: outcome [1] | outcome [2] | outcome [3] | max activity [8] -34.3% | outcome [6] | outcome [5]

C[C@@H]1CN([C@@H](C)CO)C(=O)Cc2cc(NS(=O)(=O)c3ccc(Cl)cc3)ccc2O[C@@H]1CN(C)CC1CCCCC1
inactive: outcome [1] | outcome [2] | outcome [3] | outcome [6] | outcome [5] | outcome [7]

C[C@H](CO)N1C[C@H](C)[C@@H](CN(C)S(=O)(=O)c2cccs2)OCCCC[C@H](C)Oc2ccc(NS(=O)(=O)c3ccc(Cl)cc3)cc2C1=O
inactive: outcome [1] | outcome [2] | outcome [3] | outcome [6] | outcome [5]

C[C@@H]1CN([C@H](C)CO)C(=O)c2cc(NC(=O)Nc3ccc(C(F)(F)F)cc3)ccc2O[C@@H](C)CCCCO[C@@H]1CN(C)Cc1ccccc1
inactive: outcome [1] | outcome [2] | outcome [3] | outcome [6]

Cc1ccc(S(=O)(=O)Nc2ccc3c(c2)C(=O)N([C@@H](C)CO)C[C@@H](C)[C@H](CN(C)Cc2ccc(C(F)(F)F)cc2)OCCCC[C@@H](C)O3)cc1
inactive: outcome [1] | outcome [2] | outcome [3] | outcome [6] | outcome [5]

Cc1ccc(S(=O)(=O)Nc2ccc3c(c2)CC(=O)N([C@@H](C)CO)C[C@H](C)[C@@H](CN(C)Cc2ccc(Oc4ccccc4)cc2)O3)cc1
inactive: outcome [1] | outcome [2] | outcome [3] | outcome [4] | outcome [7]

COc1ccc2c3c(n(C)c2c1)[C@H](CO)NCC31CCN(Cc2cc(-c3ccccc3)on2)CC1
inactive: outcome [1] | outcome [2] | outcome [3] | max activity [8] 40.6% [at 0.5 µM, active compounds read low] | outcome [6] | outcome [5]

CCCNC(=O)N(C)C[C@H]1N[C@@H](CO)[C@@H]1c1ccc(C2=CCCCC2)cc1
inactive: outcome [1] | outcome [2] | outcome [3] | outcome [5]

CCc1cnc(N2[C@@H](C#N)[C@@H](c3ccc(C#CC(C)C)cc3)[C@@H]2CO)s1
inactive: outcome [1] | outcome [2] | outcome [3] | max activity [8] 27.5% [at 1 µM, active compounds read low] | outcome [6] | outcome [7]

COc1ccc(NC(=O)Nc2ccc3c(c2)C(=O)N([C@H](C)CO)C[C@@H](C)[C@H](CN(C)Cc2ccc(C(F)(F)F)cc2)OCCCC[C@H](C)O3)cc1
inactive: outcome [1] | outcome [2] | outcome [3] | outcome [6] | outcome [5]

C[C@H](CO)N1C[C@H](C)[C@@H](CN(C)S(=O)(=O)c2ccc(Cl)cc2)OCCCC[C@H](C)Oc2ccc(NS(=O)(=O)c3cccs3)cc2C1=O
inactive: outcome [1] | outcome [2] | outcome [3] | outcome [4] | outcome [5]

COc1ccc(NC(=O)N2CC(=O)N3[C@@H](CO)[C@@H](c4ccc(/C=C/c5ccccc5)cc4)[C@@H]3C2)cc1
inactive: outcome [1] | outcome [2] | outcome [3] | max activity [8] 30.3% [at 16 µM, active compounds read low] | outcome [6] | outcome [5]

COc1cc(-c2cnc3c(NC=O)cc(-c4ccc(C)cc4)cn23)cc(OC)c1OC
inactive: outcome [1] | outcome [2] | outcome [9]

O=C(O)CCCN1C(=O)/C(=C\C(Cl)=C\c2ccccc2)SC1=S
inactive: outcome [1] | outcome [2] | outcome [9]

CS(=O)(=O)c1ncc(Cl)c(C(=O)Nc2ccc3ccccc3c2)n1
inactive: outcome [1] | outcome [2] | activity change, negative = cytotoxicity [9] 1.87% [at 8 µM]

Cc1cc(-n2c(SCC(=O)NCCC3=CCCCC3)nc3n[nH]c(C)c3c2=N)ccc1Cl
inactive: outcome [1] | outcome [2] | outcome [9]

CNC[C@@H](CC1CCCCC1)NC[C@H](CC(C)C)NCCc1cccc(C(F)(F)F)c1
inactive: outcome [1] | outcome [2] | outcome [9]

CC(=NNC(=S)N1CCC1)c1ccccn1
inactive: outcome [1] | outcome [2] | outcome [9]

C[C@H]1CCCCO[C@H](CN(C)C(=O)Nc2ccc(C(F)(F)F)cc2)[C@@H](C)CN([C@@H](C)CO)C(=O)c2cc(NS(=O)(=O)c3ccc(Cl)cc3)ccc2O1
inactive: outcome [1] | outcome [2] | outcome [9]

C#CCN(C[C@@H]1[C@@H](OC(=O)NCc2ccc(OC)c(OC)c2)[C@@H](OC(=O)NCc2ccc(OC)c(OC)c2)Cn2c(=O)ccc(=O)n21)S(=O)(=O)c1ccc(C)cc1
inactive: outcome [1] | outcome [2] | outcome [9]

N#C[C@H]1[C@@H](c2ccc(C#Cc3ccc(F)cc3)cc2)[C@H](CO)N1C(=O)Nc1ccc(F)cc1
inactive: outcome [1] | outcome [2] | outcome [3] | outcome [7]

Cc1[nH]c2ccccc2c(=O)c1C(=O)/C=C/c1ccccc1
inactive: outcome [1] | outcome [2] | outcome [9]

N#Cc1c(N)n(C2OC(CO)C(O)C2O)c2ncnc(N)c12 (stereo unspecified)
inactive: outcome [1] | outcome [2] | outcome [9]

CC(C)(C)OC(=O)NCCCC[C@H](NC(=O)c1[nH]cnc1C(=O)N[C@@H](Cc1ccccc1)C(=O)OC(C)(C)C)C(=O)OC(C)(C)C
inactive: outcome [1] | outcome [2] | outcome [9]

C=CCNC(=S)N/N=C(\C)c1ccccn1
inactive: outcome [1] | outcome [2] | outcome [9]

Cn1nnnc1Sc1ncnc2scc(-c3cccc4c3sc3ccccc34)c12
inactive: outcome [1] | outcome [2] | outcome [9]

Cc1ccc(S(=O)(=O)N(C)C[C@@H]2Oc3ccc(NC(=O)Nc4ccc(C(F)(F)F)cc4)cc3CC(=O)N([C@H](C)CO)C[C@@H]2C)cc1
inactive: outcome [1] | outcome [2] | outcome [9]

CC(=O)Nc1cc(-c2cccc(C(=O)NCCN(C)C)c2)cn2c(-c3cccc(C(F)(F)F)c3)cnc12
inactive: outcome [1] | outcome [2] | outcome [9]

CCS(=O)(=O)c1ncc(Cl)c(C(=O)Nc2ccc(S(=O)(=O)N3CCCC(C)C3)cc2)n1 (stereo unspecified)
inactive: outcome [1] | outcome [2] | outcome [9]

COc1cc(C2C3=C(Nc4ncnn42)c2ccccc2CC3)cc(OC)c1OC (stereo unspecified)
inactive: outcome [1] | outcome [2] | outcome [9]

Reference: PubChem BioAssay
